This note sets out measurements from PubChem BioAssay.

Each structure is given as a SMILES string. Active and inactive are the calls of the source.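 How the source made its calls, unless noted: active means fluorescence slope after compound addition differing from the mean of all screened samples at 99.7% confidence, in either direction; inactive means the rest.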

Experiment [1] can be described thus: inhibitors of TNFa-induced NFkB p65 translocation, primary screen, imaging, HUVEC, MLSMR starter and 10KST1 sets (AID 438;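 active means inhibition above 20% together with a positive visual image hit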;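 further: compound added about 3h40 before a 20 min TNFalpha stimulation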;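 on inhibition: signal is the nuclear over cytoplasmic p65 intensity ratio per well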). The following applies: HUVEC TNFa-induced p65 nuclear translocation; cell count: measured here: nuclei count (cytotoxicity indicator), at 2.08 µM; inhibition: at 2 µM, stronger effect = higher value, 0% TNFa-plus-vehicle, 100% no-TNFa wells.
Experiment [2] is described as follows: reduction of polyQ htt aggregates in cells – imaging, exon1htt(103Q)mCFP cells, high-content imaging, primary screen (AID 483;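 active means visual image review flags a hit and inhibition of aggregation exceeds 20%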;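 further: compound exposure lasted 3 days before fixation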;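 on nuclei count: percent of the per-plate median nuclei count of sample wells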). The following applies: exon1htt(103Q)mCFP cell line, aggregate imaging, at 2 µM; inhibition of aggregation: stronger effect = higher value; nuclei count: measured here: cell count, toxicity.
Experiment [3] is described as follows: endothelial E-selectin expression blockers – imaging, HUVEC, immunofluorescence, MLSMR starter and 10KST1 sets, primary screen (AID 487;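 active means visually confirmed hit in the image check and inhibition above 20%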;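 on inhibition: signal is fraction of cell area covered by stained E-selectin grains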;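 on nuclei count: 100% = median nuclei count of all wells on the same plate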). The following applies: HUVEC TNFalpha-induced E-selectin immunofluorescence imaging, at 2 µM; inhibition: stronger effect = higher value; nuclei count: measured here: cell number, toxicity.
The target in experiment [4] is Voltage-gated potassium channel subunit beta-2 (Rattus norvegicus) (UniProt P62483). The experiment is described as follows: inhibitors of rat Kvbeta2 reductase activity – biochemical, NADPH fluorescence, primary screen (AID 622;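 active means fluorescence slope higher than the sample average by over 3 SD, cut at about -0.22 in these data, passing the limit was not always enough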;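 further: slope of raw intensity against log time taken from 70 to 1610 s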). The following applies: recombinant KvBeta, 4-cyanobenzaldehyde reduction, at 10 µM, stronger effect = higher value.
For experiment [5] the target is unchanged. As to the kind of experiment: enhancers of rat Kvbeta2 NADPH turnover – biochemical, NADPH fluorescence, primary screen (AID 623;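 active means NADPH fluorescence slope more negative than the mean of all samples by about 3 SD, 99.7% confidence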;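 further: fluorescence intensity change per second fitted from 20 to 320 s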). The settings on record: Recombinant KvBeta, NADPH fluorescence decrease slope, 10 min; at 10 µM; stronger effect = lower value.
In experiment [6] the target is Alpha-2C adrenergic receptor (Homo sapiens) (UniProt P18825). As to the kind of experiment: compounds altering alpha2C-coupled GIRK flux – cell-based, HEK293 alpha2C/GIRK1/2, thallium flux, primary screen (AID 624).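 Further: slope of fluorescence ratio to pre-addition baseline per second over 15 to 24 s.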 The settings on record: thallium flux BTC fluorescence, at 10 µM, actives lie on both sides.
A short description of experiment [7]: blockers of RIG-like receptor reporter activation – cell-based, Sendai virus stimulus, luciferase, 10K MLSCN set, TLR/RLR signaling modifier project, primary screen (AID 602276;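 active means inhibition at or above 50% at 10 µM; inactive means inhibition below 50%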;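 further: firefly luciferase from ISG56 promoter only with Renilla not read in this screen; 0% = Sendai virus plus DMSO and 100% = medium plus DMSO without virus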). The following applies: HEK293 RL24 IRF3 luciferase reporter, at 10 µM, stronger effect = higher value.
Experiment [8] in a line: TLR3 IRF3 reporter activation blockers – cell-based, poly I:C stimulus, luciferase, 10K MLSCN set, primary screen (AID 602277;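 active means inhibition of the reporter signal at or above 50%; inactive means inhibition below 50%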). The following applies: HEK293-TLR3 RL24 IRF3 luciferase reporter, at 10 µM, stronger effect = higher value.

Sequence of Voltage-gated potassium channel subunit beta-2 (Rattus norvegicus) (P62483 whole entry, looked up): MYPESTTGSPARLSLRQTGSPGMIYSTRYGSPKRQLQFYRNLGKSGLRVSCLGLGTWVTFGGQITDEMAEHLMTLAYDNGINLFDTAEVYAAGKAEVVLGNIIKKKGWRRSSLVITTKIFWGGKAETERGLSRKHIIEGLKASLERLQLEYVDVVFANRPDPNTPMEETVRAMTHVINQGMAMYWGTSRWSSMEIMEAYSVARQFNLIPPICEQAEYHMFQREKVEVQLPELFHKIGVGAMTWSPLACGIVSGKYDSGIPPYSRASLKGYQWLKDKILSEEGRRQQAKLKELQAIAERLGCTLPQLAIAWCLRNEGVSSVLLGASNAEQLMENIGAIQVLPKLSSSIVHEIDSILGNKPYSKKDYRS
Sequence of Alpha-2C adrenergic receptor (Homo sapiens) (P18825 whole entry, looked up): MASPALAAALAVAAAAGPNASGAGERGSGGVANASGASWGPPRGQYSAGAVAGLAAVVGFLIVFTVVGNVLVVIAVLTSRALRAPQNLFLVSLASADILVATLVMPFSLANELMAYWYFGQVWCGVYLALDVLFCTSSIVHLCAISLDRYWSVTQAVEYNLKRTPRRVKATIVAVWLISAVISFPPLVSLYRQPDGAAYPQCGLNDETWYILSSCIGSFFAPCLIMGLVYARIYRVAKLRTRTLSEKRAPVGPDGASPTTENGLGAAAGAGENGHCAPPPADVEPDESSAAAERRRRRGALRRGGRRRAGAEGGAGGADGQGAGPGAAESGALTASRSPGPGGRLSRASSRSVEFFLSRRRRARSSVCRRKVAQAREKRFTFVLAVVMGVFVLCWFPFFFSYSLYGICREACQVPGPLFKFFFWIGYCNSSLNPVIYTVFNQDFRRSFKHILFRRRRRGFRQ

On to `O=S(CC(O)COCc1ccc(Cl)cc1)c1ccccn1` (centres undefined), for which the cell count in experiment [1] is 420. Further, the inhibition was -7.1% (inactive) in experiment [1], -37% (inactive) in experiment [3], 18.9% (inactive) in experiment [7] and 23.8% (inactive) in experiment [8]. For the same compound, the inhibition of aggregation in experiment [2] is -11.3% (inactive). In addition, the nuclei count in experiment [2] is 107%; in experiment [3], 127%. For the same compound, in experiment [4], the fluorescence slope was -0.442 (inactive). In addition, the NADPH fluorescence slope in experiment [5] was 6.3e-05 (inactive). Moreover, the slope in experiment [6] was 0.00586 (inactive).
For `Cc1cc(N)n2nc(-c3ccccc3)cc2n1`, the cell count in experiment [1] came out at 492. Further, the inhibition in experiment [1] was 1.2% (inactive); in experiment [3] it was -15.5% (inactive); in experiment [7], -31.2% (inactive); in experiment [8], -74.6% (inactive). In addition, the inhibition of aggregation in experiment [2] was 0% (inactive). The nuclei count amounted to 98.3% in experiment [2] and 110% in experiment [3]. In addition, the fluorescence slope in experiment [4] is -0.421 (inactive). Further, the NADPH fluorescence slope in experiment [5] is -8.6e-05 (inactive). The slope in experiment [6] was 0.00566 (inactive).
Take `CCOc1ccc2oc(-c3ccccc3)c(C(=O)N3CCN(CCO)CC3)c2c1`: the cell count in experiment [1] came to 649. Also, the inhibition in experiment [1] was -14.6% (inactive); in experiment [3], -37.2% (inactive); in experiment [7], 15.9% (inactive); in experiment [8] it was 34% (inactive). The inhibition of aggregation in experiment [2] was 2.8% (inactive). In addition, the nuclei count in experiment [2] was found to be 89.6%; in experiment [3], 112%. The fluorescence slope in experiment [4] was -0.584 (inactive). Further, the NADPH fluorescence slope in experiment [5] is 1.9e-05 (inactive). Further, the slope in experiment [6] is 0.00775 (inactive).
Turning to `CCOC(=O)c1cccc(NC(=O)CSc2nnc(C3CCCCC3)n2C)c1`, in experiment [1], the cell count stood at 291. Also, the inhibition in experiment [1] is -10.5% (inactive); in experiment [3], 18% (inactive); in experiment [7], 12.9% (inactive); in experiment [8] it was 17.5% (inactive). Also, the inhibition of aggregation in experiment [2] was 7.3% (inactive). Also, the nuclei count is 117% in experiment [2] and 113% in experiment [3]. In addition, in experiment [4], the fluorescence slope was -0.586 (inactive). For the same compound, the NADPH fluorescence slope in experiment [5] was -3.6e-05 (inactive). For the same compound, in experiment [6], the slope is 0.00599 (inactive).
For the compound `O=S(=O)(Nc1cccnc1)c1ccc2c(c1)OCCO2`, the cell count in experiment [1] was 337. Also, the inhibition in experiment [1] was 10.2% (inactive); in experiment [3], 16.8% (inactive); in experiment [7], 13.5% (inactive); in experiment [8] it was 17.6% (inactive). In addition, the inhibition of aggregation in experiment [2] was 5.2% (inactive). In addition, the nuclei count was determined as 88.2% in experiment [2] and 92% in experiment [3]. Besides, in experiment [4], the fluorescence slope is -0.393 (inactive). Besides, the NADPH fluorescence slope in experiment [5] is -4.2e-05 (inactive). For the same compound, the slope in experiment [6] is 0.00465 (inactive).
In the case of `CCOc1ccc(NCCC(=O)c2ccc3c(c2)OCO3)cc1`, the cell count in experiment [1] is 624. The inhibition was -5.4% (inactive) in experiment [1], 0% (inactive) in experiment [3], 2.87% (inactive) in experiment [7] and 12.5% (inactive) in experiment [8]. For the same compound, the inhibition of aggregation in experiment [2] was 29.9% (inactive). For the same compound, the nuclei count in experiment [2] turned out to be 96.9%; in experiment [3], 103%. Further, in experiment [4], the fluorescence slope was -0.326 (inactive). In experiment [5], the NADPH fluorescence slope is 8.4e-06 (inactive). Also, the slope in experiment [6] is 0.00304 (inactive).
In the case of `COC(=O)Cn1c(=NC(=O)CSCC(=O)Nc2cc(C)on2)sc2ccccc21`, the cell count in experiment [1] was 610. In addition, the inhibition in experiment [1] is -6.9% (inactive); in experiment [3], 1.2% (inactive); in experiment [7], 11.1% (inactive); in experiment [8], 28.1% (inactive). In addition, the inhibition of aggregation in experiment [2] is 2.6% (inactive). For the same compound, the nuclei count turned out to be 112% in experiment [2] and 111% in experiment [3]. Moreover, the fluorescence slope in experiment [4] was -0.417 (inactive). In experiment [5], the NADPH fluorescence slope was -6.3e-05 (inactive). The slope in experiment [6] was 0.00506 (inactive).
Turning to `Cc1cc(C)nc(NS(=O)(=O)c2ccc(NC(=O)Cn3c(=O)oc4ccccc43)cc2)n1`, the cell count in experiment [1] came out at 490. Moreover, the inhibition in experiment [1] is 0.5% (inactive); in experiment [3], -31.3% (inactive); in experiment [7], 9.3% (inactive); in experiment [8], 25.4% (inactive). The inhibition of aggregation in experiment [2] was 26% (inactive). Moreover, the nuclei count in experiment [2] was 63.8%; in experiment [3], 122%. The fluorescence slope in experiment [4] was -0.577 (inactive). Further, the NADPH fluorescence slope in experiment [5] was -4.3e-06 (inactive). For the same compound, the slope in experiment [6] is 0.00665 (inactive).
Consider `CNc1ccc(C(O)(C(F)(F)F)C(F)(F)F)cc1C(O)(C(F)(F)F)C(F)(F)F`, for which, in experiment [1], the cell count worked out at 667. Further, the inhibition in experiment [1] was 3.3% (inactive); in experiment [3], 3.3% (inactive); in experiment [7], 12.6% (inactive); in experiment [8] it was 18.9% (inactive). Moreover, in experiment [2], the inhibition of aggregation is -7.5% (inactive). Further, the nuclei count came to 103% in experiment [2] and 92.8% in experiment [3]. In addition, in experiment [4], the fluorescence slope was -0.616 (inactive). Further, in experiment [5], the NADPH fluorescence slope is -4.4e-05 (inactive). In experiment [6], the slope is 0.00297 (inactive).
Take `CCOC(=O)C1CCN(C(=O)CN(c2ccc(Cl)c(C(F)(F)F)c2)S(C)(=O)=O)CC1`: the cell count in experiment [1] stood at 648. Also, the inhibition in experiment [1] is -23.5% (inactive); in experiment [3], 8.7% (inactive); in experiment [7] it was 11.7% (inactive); in experiment [8], 16.6% (inactive). Also, the inhibition of aggregation in experiment [2] is -18.2% (inactive). For the same compound, the nuclei count in experiment [2] was found to be 107%; in experiment [3] it was 52.3%. The fluorescence slope in experiment [4] was -0.453 (inactive). Besides, in experiment [5], the NADPH fluorescence slope is -1.4e-05 (inactive). Also, the slope in experiment [6] was 0.0048 (inactive).
Consider `CCOc1ccccc1C1CC(c2ccc(Br)cc2)Nc2nc(N)nn21` (centres undefined), for which the cell count in experiment [1] was found to be 593. For the same compound, the inhibition is 6.9% (inactive) in experiment [1], -14.1% (inactive) in experiment [3], 18.7% (inactive) in experiment [7] and 33.7% (inactive) in experiment [8]. Moreover, the inhibition of aggregation in experiment [2] is 19.2% (inactive). Also, the nuclei count was 94.5% in experiment [2] and 107% in experiment [3]. In experiment [4], the fluorescence slope was -0.512 (inactive). Also, the NADPH fluorescence slope in experiment [5] was -4.3e-05 (inactive). Moreover, the slope in experiment [6] is 0.0067 (inactive).
As for `O=C(Cn1c(NCCO)nc2ccccc21)c1ccccc1`, in experiment [1], the cell count came to 513. The inhibition in experiment [1] was 4.9% (inactive); in experiment [3], -58.5% (inactive); in experiment [7], 9.81% (inactive); in experiment [8] it was 29.4% (inactive). Moreover, in experiment [2], the inhibition of aggregation is 18.2% (inactive). Moreover, the values for the nuclei count in experiment [2] and in experiment [3] were 106% and 115%, respectively. The fluorescence slope in experiment [4] was -0.58 (inactive). The NADPH fluorescence slope in experiment [5] was -1.8e-05 (inactive). In addition, the slope in experiment [6] is 0.00599 (inactive).
As to `O=S(=O)(c1ccc(F)cc1)N1CCC(N2CCCC2)CC1`, in experiment [1], the cell count worked out at 621. Moreover, the inhibition was 12.4% (inactive) in experiment [1], 12.6% (inactive) in experiment [3], 6.84% (inactive) in experiment [7] and 45.9% (inactive) in experiment [8]. Moreover, the inhibition of aggregation in experiment [2] is 5.9% (inactive). For the same compound, the nuclei count in experiment [2] and in experiment [3] was 107% throughout. Besides, the fluorescence slope in experiment [4] was -0.537 (inactive). For the same compound, the NADPH fluorescence slope in experiment [5] is -4.2e-05 (inactive). Besides, the slope in experiment [6] was 0.00636 (inactive).
On to `CC(C)OC(=O)CSc1nnc(-c2ccco2)n1N`, for which the cell count in experiment [1] came out at 618. Further, the inhibition in experiment [1] is 0% (inactive); in experiment [3], -1% (inactive); in experiment [7] it was 0.828% (inactive); in experiment [8] it was 17% (inactive). Also, in experiment [2], the inhibition of aggregation was 7.4% (inactive). In addition, the results for the nuclei count in experiment [2] and in experiment [3] were 93.2% and 97.5%, respectively. Also, the fluorescence slope in experiment [4] is -0.422 (inactive). In addition, the NADPH fluorescence slope in experiment [5] is -2.8e-05 (inactive). In addition, the slope in experiment [6] is 0.00405 (inactive).
